Laboratory results from the supplement of paper PMC6555819.

Columns and labels:
Test in all cases: PBM binding z-score (relative to random genomic background probes); higher = stronger binding; sequences stand for … in GC…GCGATTGACAGCGTAGAATGAAGG
[1] = tested on: FXR:RXRa (NR concentration 270 nM, RXRa partner concentration 90 nM)
In short: (§1)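 Random background probes are the reference for binding z-scores. These scores derive from regression-normalized fluorescence on custom Agilent 4×180K protein-binding microarrays incubated 1 h with ligand-free nuclear receptor dimers. Binding was detected with antibodies against each partner (one per run).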

[2] = tested on: LXRa:RXRa (NR concentration 270 nM, RXRa partner concentration 90 nM)
In short: as §1

[3] = tested on: LXRa homodimer (NR concentration 270 nM)
In short: as §1

[4] = tested on: LXRb:RXRa (NR concentration 270 nM, RXRa partner concentration 90 nM)
In short: as §1

[5] = tested on: LXRb homodimer (NR concentration 270 nM)
In short: as §1

[6] = tested on: PPARa:RXRa (NR concentration 270 nM, RXRa partner concentration 90 nM)
In short: as §1

[7] = tested on: PPARg:RXRa (NR concentration 180 nM, RXRa partner concentration 90 nM)
In short: as §1

[8] = tested on: PPARg:RXRa 270nM:90nM, anti-RXR (NR concentration 270 nM, RXRa partner concentration 90 nM)
In short: as §1

[9] = tested on: PPARg:RXRa 30nM:10nM, anti-RXR (NR concentration 30 nM, RXRa partner concentration 10 nM)
In short: as §1

[10] = tested on: PPARg:RXRa 90nM:30nM, anti-RXR (NR concentration 90 nM, RXRa partner concentration 30 nM)
In short: as §1

[11] = tested on: PPARg:RXRa DBDmut IVT, anti-RXR (DBD mutation: RXRa K156A/R161A, NR concentration 270 nM, RXRa partner concentration 90 nM)
In short: as §1

[12] = tested on: PPARg:RXRa IVT, anti-PPARg (NR concentration 270 nM, RXRa partner concentration 90 nM)
In short: as §1

[13] = tested on: PPARg DBDmut:RXRa IVT, anti-PPARg (DBD mutation: PPARg1 K132A/R137A, NR concentration 270 nM, RXRa partner concentration 90 nM)
In short: as §1

[14] = tested on: PPARg DBDmut IVT, anti-PPARg (DBD mutation: PPARg1 K132A/R137A, NR concentration 270 nM)
In short: as §1

[15] = tested on: PPARg homodimer (NR concentration 180 nM)
In short: as §1

[16] = tested on: PXR:RXRa (NR concentration 270 nM, RXRa partner concentration 90 nM)
In short: as §1

[17] = tested on: PXR homodimer (NR concentration 270 nM)
In short: as §1

[18] = tested on: RARa:RXR (NR concentration 270 nM, RXRa partner concentration 90 nM)
In short: as §1

[19] = tested on: RARa homodimer (NR concentration 270 nM)
In short: as §1

[20] = tested on: RARb:RXRa (NR concentration 270 nM, RXRa partner concentration 90 nM)
In short: as §1

Sequence	PBM binding z-score [1]	PBM binding z-score [2]	PBM binding z-score [3]	PBM binding z-score [4]	PBM binding z-score [5]	PBM binding z-score [6]	PBM binding z-score [7]	PBM binding z-score [8]	PBM binding z-score [9]	PBM binding z-score [10]	PBM binding z-score [11]	PBM binding z-score [12]	PBM binding z-score [13]	PBM binding z-score [14]	PBM binding z-score [15]	PBM binding z-score [16]	PBM binding z-score [17]	PBM binding z-score [18]	PBM binding z-score [19]	PBM binding z-score [20]
CGTCCAAGGTCAGCAGGTCTGTGAAAGCGACGTG	5.03	3.02	-0.272	2.06	-0.284	4.16	2.65	3.06	0.0215	1.57	2.57	2.56	0.914	-0.164	2.67	2.58	0.407	3.61	0.46	4.85
GCTTGCGGGTCAAAGGTTATAGCATGAATAGAAT	7	5.1	0.347	5.46	-0.491	7.24	11.2	9.57	9.43	9.99	6.08	6.75	0.506	0.0418	2.11	6.07	0.118	7.94	0.537	4.53
TCTAGTTGGCCACGGAGGTCACACACGACGGGTA	2.71	2.79	1.39	3.2	0.0016	3.68	2.32	2.96	2.82	2.84	1.59	2.78	1.61	0.255	2.19	4.03	0.788	3.94	0.587	3.35
TCTTGTAGATCAGCTGGTTAAGAAAGCTGGCCAA	0.0372	-0.146	-0.717	-0.0754	-0.836	0.363	-1.11	1.04	2.43	1.75	1.46	-0.0157	-0.253	-0.0877	-0.903	0.0917	-0.51	0.0228	-0.485	-0.526
GCGACTGGGGCATCAGCAGGTCACCATAACTTAA	0.886	1.37	0.749	2.27	-0.977	2.79	2.16	2.13	0.0296	1.03	4	4.06	-0.0316	-0.625	2.67	2.2	0.0166	3.04	0.0286	2.53
ATCTCTAGGAAAGACTCAGTTCAGTGAAGAACGC	0.193	0.324	0.437	0.164	0.531	-0.385	-0.00135	-0.209	-0.24	-0.119	-0.0594	-0.318	0.245	0.852	0.978	0.737	1.37	0.199	0.964	0.144
CCTCAGAGGACAACAGGAGGTCAGAGCTGCCAGA	1.05	2.25	2.4	1.34	-0.195	2.09	0.662	0.51	-0.374	-0.163	0.559	0.422	-0.428	-1.85	1.69	2.04	0.295	2.24	0.569	3.46
ACTAGTTGGTCAGCTGAGGTTACACACAATTCGG	1.56	0.761	0.139	1.29	0.188	1.42	0.989	0.496	0.134	0.586	1.4	1.58	0.987	0.803	1.09	2.46	0.19	1.64	-0.138	1.73
ATATGTAGGTTAGCTGGGGCCATTCAGACTAGGC	0.601	1.15	0.0611	0.901	0.197	2.55	3.09	2.56	0.952	2.06	6.72	5.67	1.64	1.69	1.13	2.87	0.538	1.33	0.314	1.21
GCTTGTAGATCAAGGTCAAGAAAGACTAAGCTAA	3.17	3.25	0.618	3.02	0.0549	3.91	1.86	3.04	0.697	2.12	2.14	2.87	0.431	-0.296	1.34	2.63	0.449	3.08	0.173	3.5
TCTAGTTGGTCACGGAGGTCACGCACGACGGGTA	3.96	4.14	2.94	3.75	0.74	4.54	4.03	4.7	3.7	4.38	2.9	4.62	1.18	2.02	3.23	4.93	1.26	5.23	1.73	4.33
TCTTGTAGATCAAGTAGGTTAAGAAAGCCTGAGT	0.567	0.521	0.138	0.441	-0.306	1.17	-0.25	1.46	2.57	2.04	2.13	2.44	0.611	0.864	0.365	0.513	0.364	0.645	0.0237	0.154
TCTCGCAGGACACGAAAGGTCAGAGCTCGACATC	2.57	3.8	2.98	3.17	0.477	3.71	1.25	2.76	2.41	2.44	1.62	1.4	0.807	0.509	2.57	3.87	0.38	4.53	1.07	3.95
CCGAGTAGGTTATGGGGCCTTCAGGCAACGGTGA	0.0359	0.107	-0.191	0.353	-0.362	1.33	1.43	2.56	0.26	1.58	3.11	2.85	-0.856	-1.59	0.629	-0.268	-0.427	0.0801	0.0148	0.668
GCATATAGGTAATACAAGGTGGAAGTCCGATTGT	0.184	0.265	-0.224	-0.272	-0.619	0.775	0.978	0.953	0.435	0.586	4.14	2.47	1.2	0.302	-0.138	0.192	0.041	0.731	0.593	0.0105
CCTTACGGGTCACGAGGGTATAGCACGACGAGCG	6.44	4.54	-0.0656	3.48	-0.518	5.73	6.45	6.17	2.67	5.26	3.29	5.07	0.569	0.0491	2.12	4.23	-0.0662	4.88	0.889	4.44
CGTACAAGGTCAAGGTCAGTGAAAGAGACTCGAA	7.99	5.91	1.33	5.06	1.34	6.47	7.35	6.73	3.62	5.87	4.64	5.48	1.83	0.837	4.4	5.27	1.65	5.96	2.4	5.65
GCATATAGCTAATACAAGGTGAAAGTCCGATTGT	-0.158	-0.177	0.202	-0.0693	-0.0357	0.477	0.487	0.425	-0.0371	0.33	0.11	0.315	0.87	-0.0254	0.259	0.262	0.241	0.651	0.533	0.107
TGTCAAAGTTCAAAGGTAATGTAAGTATCCACAC	7.19	6.2	4.51	4.31	1.91	5.66	8.55	7.39	5.63	7.6	0.141	4.47	1.92	1.26	3.02	5.65	3.61	5.92	1.41	4.94
AGAATGAGGTTATACGTAGATCAGGGCAGAAAGT	2.33	1.89	0.241	1.77	-0.0553	3.17	1.83	2.15	0.79	1.41	4.01	2.15	0.485	0.402	0.774	1.45	1.34	1.82	0.705	1.51
TCATATAGGTAAAGGTGAATGTCGAACGATATGA	0.972	1.33	-0.151	1.19	-0.0794	2.99	4.24	4.23	4.36	4.59	3.9	4.33	0.991	1.7	1.02	0.695	0.181	1.46	0.501	1.87
ACTTACGGGTCAACGAGGTTATCGCACGCGTATA	7.3	5.42	1.07	4.36	1.13	5.83	5.87	5.69	2.32	4.5	4.15	4.2	2.65	1.38	3.14	5.58	4.21	5.88	0.958	4.4
GCTTGTAGTTCAAGGTTAAGAAAGACTAAGCTAA	1.52	2.43	0.162	1.53	-0.369	2.55	0.724	2.09	0.473	1.18	-0.00904	0.825	0.1	0.576	0.358	1.71	0.883	1.74	0.195	2.61
TCGCCTAGGTCATTGGGCCAGTATAGTACGCATC	4.27	2.83	0.548	2.4	-0.239	3.61	3.1	3.57	2.21	2.73	3.09	3.38	-0.283	-0.432	1.52	1.74	0.00603	2.24	-0.44	3.66
CCAGACAGGTGCAAGGTAACTCAGTCTGGTACGC	-0.53	-0.47	-0.166	-0.568	-0.694	-0.13	0.366	0.416	-0.287	0.128	-0.395	-0.318	-0.426	-0.666	-0.0621	-0.444	-0.237	-0.146	-0.328	-0.0725
TCAGACAGGTGAAGGTAACTCAGGTACGCAGTCG	0.942	1.82	-0.0918	1.2	-0.116	1.34	0.719	2.37	3.89	2.98	2.78	1.13	0.341	-0.339	0.564	0.641	0.447	0.878	0.775	1.18
GCTGCTAGGTCAACTGACGGTCAGCTAAAGCTCG	4.79	3.96	1.36	2.5	0.152	3.92	2.88	3.37	0.824	2.14	5.14	4.49	0.437	-0.0795	4.42	2.08	-0.874	4.58	1.05	4.56
CGTCCAAGGTCAGTGCTAGGTCAGTGAAAGCATT	4.03	3.44	0.709	2.75	-0.278	3.28	1.44	2.57	0.1	1.31	2.24	2.77	-0.328	-1.29	3.27	3.4	0.647	4.37	0.898	4.79
TCTTTTAGTTGAAGGGCAACCGACGAGTCCGTTT	0.645	1.13	0.171	1	1.62	1.16	-0.118	2.13	3.65	2.71	2.2	0.777	2.36	1.84	0.00638	0.764	0.475	0.383	0.199	1.65
